# Laboratory results from the supplement of paper PMC7801607.
# Tested on: Plasmodium berghei ANKA liver stage in HepG2-A16-CD81
# Experiment: % inhibition of liver stage parasite viability (luciferase); higher = more inhibition
# Details: 5 µM; 48 h
# Experimental: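 Single-concentration screen of the MMV Pandemic Response Box. P. falciparum NF54 asexual blood stages: pLDH assay, 72 h at 37 °C, 2 and 20 µM, n=2. Stage IV/V gametocytes (NF54): luciferase reporter (NF54-Pfs16-GFP-Luc, 48 h), ATP bioluminescence (24 h) and PrestoBlue (48 h) at 1 and 5 µM, n=1. P. berghei liver stage (luciferase in HepG2-A16-CD81, 48 h post infection) at 5 µM, n=4. All normalised to DMSO and kill controls as % inhibition.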
row,SMILES,% inhibition of liver stage parasite viability
1,O=C(Nc1ccc(F)cc1)c1nn(-c2ccccc2)c(=O)cc1Cl,3.89%
2,NC(=O)C(c1ccccc1)(c1ccccc1)[C@H]1CCCN(CCc2ccc3c(c2)CCO3)C1,48.5%
3,O=C(Nc1ccc(-c2ccccc2)cc1)C1=C(O)C(Cc2ccccc2)OC1=O (stereo not given),44.3%
4,CC(C)Nc1nc2cc(Cl)c(Cl)cc2n1[C@H]1O[C@@H](CO)[C@H](O)[C@@H]1O,12.5%
5,CC1CN(c2ncnc3c2c(-c2ccccc2)cn3-c2ccc(F)cc2)CC(C)O1 (stereo not given),37.1%
6,CCc1cc(CCC(=O)Nc2ccccc2O)c(=O)[nH]c1C,17.8%
7,CCC[C@H](NC(=O)[C@@H]1[C@H]2CCC[C@H]2CN1C(=O)[C@@H](NC(=O)[C@@H](NC(=O)c1cnccn1)C1CCCCC1)C(C)(C)C)C(=O)C(=O)NC1CC1,6.72%
8,O=C(NCc1ncc(C(F)(F)F)cc1Cl)c1c(Cl)cccc1Cl,34.7%
9,CO/N=C(\C(=O)N[C@@H]1C(=O)N2C(C(=O)OCOC(=O)C(C)(C)C)=C(/C=C\c3scnc3C)CS[C@H]12)c1csc(N)n1,34%
10,O=C(O)CCNC(=O)c1ccccc1,16%
11,CC(=O)NC[C@H]1CN(c2ccc(N3CCSCC3)c(F)c2)C(=O)O1,50.2%
12,O=C(Nc1ccccc1C(=O)O)c1cccc(Oc2ccccc2)c1,-3.28%
13,COc1ccc2c(c1OC)C(=O)OC2C1c2c(cc3c(c2OC)OCO3)CCN1C (stereo not given),19%
14,COc1ccc(NC(=O)CC2Sc3ncnn3C2=O)cc1 (stereo not given),34.5%
15,O=c1nc(N2CCN(CC3CCCCC3)CC2)sc2c([N+](=O)[O-])cc(C(F)(F)F)cc12,33.1%
16,CN(C)CCCNC(=O)c1ccc(-c2cc(O)c3ncccc3c2)cc1,24.5%
17,CCNC(=O)Nc1cc2c(-c3ccnc(C)c3)ccc(CNC(=O)OC)c2cn1,25.9%
18,O=C1C=C(c2ccccc2)S(=O)(=O)c2ccccc21,30.4%
19,O=[N+]([O-])/C(Br)=C/c1ccc(Br)o1,15.9%
20,Nc1cc(N)c2nc(-c3ccccc3)c(Nc3ccc(F)cc3)nc2c1,43.9%

row,SMILES,% inhibition of liver stage parasite viability
1,Cc1ccc(S(=O)(=O)Nc2cccc3cccnc23)cc1,27.6%
2,O=C(NC1CCCc2c1[nH]c1ccc(Cl)cc21)c1ccccn1 (stereo not given),2.22%
3,COc1cccc(N2CCN(C3=Nc4c(F)cccc4[C@H](CC(=O)O)N3c3cc(C(F)(F)F)ccc3OC)CC2)c1,21.2%
4,CC(C)/N=c1\cc2n(-c3ccc(Cl)cc3)c3ccccc3nc-2cc1Nc1ccc(Cl)cc1,59.4%
5,NC1C2CC3CC(C2)CC1C3 (stereo not given),9.47%
6,Cc1nc2ccc(Cl)cc2c(-c2ccccc2)c1CC(=O)O,24.5%
7,O=c1[nH]c(=O)n(Cc2cccc(Oc3ccccc3)c2)cc1Nc1ccccc1,-3.63%
8,Nc1nnnn1CCOc1c2[nH]c3ccc(Cl)cc3c2cc2c1[nH]c1ccc(Cl)cc12,24.1%
9,CCc1cc(O)c(Oc2ccc(C(N)=O)cc2F)cc1F,8.75%
10,Cc1ncc([N+](=O)[O-])n1CC(O)CN1CCOCC1 (stereo not given),25.3%
11,Cc1cccc(C)c1C(=O)Nc1nc(-c2ccccn2)cc2ccccc12,73.3%
12,CSc1ccc2c(c1)C(N1CCN(C)CC1)Cc1ccccc1S2 (stereo not given),23%
13,Cc1ccc(NC(=O)c2cc(Cl)ccc2O)cc1,78.5%
14,Cc1cc(Nc2ccc(F)cc2)nc(SCc2nc3ccccc3[nH]2)n1,25.6%
15,O=C(NO)C1(CS(=O)(=O)c2ccc(Oc3ccc(Cl)cc3)cc2)CCOCC1,35.5%
16,N=C(N)NCCCCC(=O)Nc1cc(C(F)(F)F)cc(NC(=O)c2cc(C(=O)Nc3cc(C(F)(F)F)cc(NC(=O)CCCCNC(=N)N)c3O[C@@H]3CCNC3)ncn2)c1O[C@@H]1CCNC1,35.9%
17,O=C(CP(=O)(O)O)NCCc1cccc(Oc2ccccc2)c1,27.3%
18,C[C@H]1COc2c(N3CCN(C)CC3)c(F)cc3c(=O)c(C(=O)O)cn1c23,11.6%
19,O=C(Cn1cnc2ccccc2c1=O)Nc1ccccc1,2.82%
20,Oc1ccc2[nH]c(-c3ccccc3)nc2c1,-35.4%
